About 5,700 (2.6%) of roughly 220,000 compounds were called active. Not shown: some 18% with an inconclusive outcome. The list comes from a sample in which actives are over-represented; it also holds similar structures and randomly drawn compounds. A number with no mark means an inactive call. Calls come from the whole dose curve; as a rule, active = well fitted inhibition curve with a large enough effect; inconclusive = small, poorly fitted or top-dose-only effect; inactive = no such curve, though single readings can be large or run the other way.
molecular target: Lysine-specific demethylase 5B (Homo sapiens) (UniProt Q9UGL1); experiment: Primary screen for KDM5B Histone Demethylases FDH-coupled qHTS; conditions: FDH-coupled NADH fluorescence (FDH is formaldehyde dehydrogenase); series mostly up to 57.7 µM; activity change, negative = inhibition: at the top concentration; note: nearly all actives have a fitted effect of over 70% in size; for activity change, negative = inhibition: 0% is about no effect
Description: Assay Submitter (PI): Qin Yan, Ph.D. (Yale University) and Xiaodong Cheng, Ph.D. (MD Anderson) This project was funded as part of the NCI NEXT Program and Chemical Biology Consortium (CBC) The histone demethylases, KDM5A and KDM5B catalyze the demethylation of lysine 4 on histone H3 (H3K4me3/2). They are overexpressed in a variety of cancers and have been implicated in cancer cell growth, metastasis, drug resistance, and tumor growth. KDM5A is amplified and overexpressed in breast and gastric cancer; and is translocated in leukemia. While KDM5B is highly expressed in human mammary tumors and breast cancer cell lines, but not in normal adult breast tissue. Moreover, knockdown of KDM5B leads to upregulation of tumor suppressor genes, including BRCA1. The goal of this project is to employ qHTS to identify selective small molecule inhibitors of KDM5A/B demethylase activity to better understand the role of KDM5 in cancer and to develop novel therapies. We employed an FDH-coupled assay previously reported by Sakurai et al. to monitor in vitro KDM5 demethylase activity. Compounds showing dose response inhibition are re-acquired, validated, and tested for non-specific interference with the formaldehyde dehydrogenase (FDH) counterscreen. True inhibitors are validated using an AlphaLisa secondary screen, which employs an H3K4(me2-1)-specific antibody to monitor demethylation of a biotin-tagged H3K4(me3) peptide substrate. Inhibitors are profiled against KDM4A and KDM6A AlphaLisa counterscreens to determine level of demethylase specificity; and against the TruHits counterscreen to eliminate non-specific inhibitory activity on the AlphaLISA detection method. Selective inhibitors identified from the primary and secondary screening are tested in cells using immunofluorescence to monitor global H3K4 tri-methylation as a measure of KDM5A/B inhibition. Early Translation Branch (ETB) National Center for Advancing Translational Sciences (NCATS), Rockville, MD National Institute of Health (NIH), Bethesda, Maryland [1] Sakurai, M et al. A miniaturized screen for inhibitors of Jumonji histone demethylases. Mol Biosyst. 2010 Feb;6(2):357-64. doi: 10.1039/b912993f. Epub 2009 Oct 8.
Materials: 1536-well Black, solid bottom, medium binding assay plate is purchased from Greiner Bio-one. The enzymes (KDM5B) and substrate (H3K4me3/2) are provided by the principal investigators. The buffer for this assay is composed of 50mM HEPES at pH 7.5 with 0.01% Tween-20. FDH coupled Demethylase qHTS protocol: Three microliter enzyme mix (buffer + 200nM KDM5BDeltaAP final concentration) is dispensed into the assay plate using the BioRAPTR Flying Reagent Dispenser (FRD; […]). Compound (at various final concentration) and control solution is pin transferred to the assay plate using the Kalypsys 1536-pin tool apparatus. The assay plate is incubated for 10 min at room temperature followed by addition of 1uL substrate mix (buffer + 100uM ascorbic acid, 50uM ferrous ammonium sulfate, 12.5uM H3K4Me3, 25uM a-ketoglutarate, 0.25 mM NAD+, 0.25 U/mL formaldehyde dehydrogenase using the FRD yielding a total reaction volume of 4 uL. Initial fluorescence (Read1) is detected using the PerkinElmer ViewLux plate reader equipped with 340 nm excitation and 450 nm emission filters. The final fluorescence (Read2) signal is obtained after 30 min of room temperature incubation. Delta RFU is calculated (Read2 - Read1) and is used to generated dose response curves.
Potency is the fitted concentration of half-maximal effect.

Lysine-specific demethylase 5B (Homo sapiens), sequence (Q9UGL1 whole entry, looked up): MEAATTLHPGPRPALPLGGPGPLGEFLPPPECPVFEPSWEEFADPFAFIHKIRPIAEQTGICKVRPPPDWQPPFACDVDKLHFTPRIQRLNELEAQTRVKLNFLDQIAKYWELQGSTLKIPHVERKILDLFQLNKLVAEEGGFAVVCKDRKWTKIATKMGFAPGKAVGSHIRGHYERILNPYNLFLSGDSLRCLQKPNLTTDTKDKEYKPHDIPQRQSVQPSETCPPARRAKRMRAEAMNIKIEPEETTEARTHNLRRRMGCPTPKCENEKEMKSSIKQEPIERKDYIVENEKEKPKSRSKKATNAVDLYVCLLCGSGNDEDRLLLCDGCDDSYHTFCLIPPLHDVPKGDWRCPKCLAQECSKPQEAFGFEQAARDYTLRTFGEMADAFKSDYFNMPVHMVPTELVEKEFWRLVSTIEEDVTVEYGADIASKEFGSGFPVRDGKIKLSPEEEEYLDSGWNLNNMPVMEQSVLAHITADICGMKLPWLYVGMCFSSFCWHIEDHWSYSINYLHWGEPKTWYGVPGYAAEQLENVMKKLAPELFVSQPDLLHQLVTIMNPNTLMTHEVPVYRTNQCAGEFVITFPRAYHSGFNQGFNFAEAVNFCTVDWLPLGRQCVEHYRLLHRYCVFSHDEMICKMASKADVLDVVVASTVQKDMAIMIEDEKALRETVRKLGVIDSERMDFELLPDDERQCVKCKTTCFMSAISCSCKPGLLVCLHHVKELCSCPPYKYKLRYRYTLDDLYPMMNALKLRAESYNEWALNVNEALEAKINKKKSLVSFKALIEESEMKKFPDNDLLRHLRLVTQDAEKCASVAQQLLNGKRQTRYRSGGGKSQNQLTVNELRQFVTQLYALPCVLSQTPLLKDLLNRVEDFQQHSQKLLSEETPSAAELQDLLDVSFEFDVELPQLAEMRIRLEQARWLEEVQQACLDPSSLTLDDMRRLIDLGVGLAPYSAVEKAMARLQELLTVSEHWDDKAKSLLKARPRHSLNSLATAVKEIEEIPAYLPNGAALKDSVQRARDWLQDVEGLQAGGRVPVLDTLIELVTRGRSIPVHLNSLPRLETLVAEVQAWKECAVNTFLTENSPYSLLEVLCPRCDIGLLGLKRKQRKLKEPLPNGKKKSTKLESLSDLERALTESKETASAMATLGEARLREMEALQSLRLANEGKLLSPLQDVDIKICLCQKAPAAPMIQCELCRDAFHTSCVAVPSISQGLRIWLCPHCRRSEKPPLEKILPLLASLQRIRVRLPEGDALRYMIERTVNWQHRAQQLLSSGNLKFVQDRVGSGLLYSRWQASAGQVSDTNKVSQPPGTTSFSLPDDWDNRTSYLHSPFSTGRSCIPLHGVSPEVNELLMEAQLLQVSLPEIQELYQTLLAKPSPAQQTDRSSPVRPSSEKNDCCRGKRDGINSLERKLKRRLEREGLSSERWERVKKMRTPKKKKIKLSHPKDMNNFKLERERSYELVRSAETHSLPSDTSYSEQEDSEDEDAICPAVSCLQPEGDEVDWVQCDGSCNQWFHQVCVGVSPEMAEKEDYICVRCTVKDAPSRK

Row | Compound | activity change, negative = inhibition | Potency
1 | CC1(C)NN1CCCCN1NC1(C)C (stereo not given) | -5.45% | 
2 | O=C(NC1CCCCC1)N1C[C@@H]2C[C@H](C1)c1c(-c3ccccc3F)ccc(=O)n1C2 | -3.18% [at 86.2 µM] | 
3 | c1ccc(CCN2CCC3(CC2)OCCO3)cc1 | 2.44% | 
4 | CC(=O)Nc1ccc(-c2ccc3n(c2=O)C[C@H]2C[C@@H]3CN(C3CCN(C)CC3)C2)cc1 |  | 39.8 µM (active)
5 | COc1ccc(-c2cc([C@H]3CN4CC[C@H]3C[C@@H]4COC(=O)NC(C)C)nc(C)n2)cc1 |  | 28.2 µM (active)
6 | CN(C)C(=O)Oc1ccc2c(=O)c(-c3ccc(Br)cc3)c(C(F)(F)F)oc2c1 | 2.76% | 
7 | O=C(COc1ccccc1)N1C[C@@H]2C[C@H](C1)c1c(-c3ccccc3F)ccc(=O)n1C2 | -16.7% [at 86.2 µM] | 
8 | C=C[C@H]1CN2CC[C@H]1C[C@@H]2CNCc1ccc(C(F)(F)F)cc1 | 9.24% [at 86.2 µM] | 
9 | Cc1nc(-c2ccc(C(F)(F)F)cc2)cc([C@H]2CN3CC[C@H]2C[C@@H]3CNC(=O)c2ccco2)n1 | -25.8% | 
10 | CC(C)(C)NC(=O)NC(=O)CCl | 21.6% | 
11 | Cc1nc(-c2ccc(N(C)C)cc2)cc([C@H]2CN3CC[C@H]2C[C@@H]3CNC(=O)C2CCC2)n1 |  | 39.8 µM (active)
12 | COc1ccccc1-c1cc([C@H]2CN3CC[C@H]2C[C@@H]3CNC(C)=O)n(C)n1 | 28.8% [at 86.2 µM] | 
13 | Cc1nc(-c2ccccc2)cc([C@H]2CN3CC[C@H]2C[C@@H]3CNC2CCOCC2)n1 | -26.8% [at 86.2 µM] | 
14 | O=C(Nc1ccccc1)N1C[C@@H]2C[C@H](C1)c1c(-c3ccc(Cl)cc3)ccc(=O)n1C2 | -29.4% [at 86.2 µM] | 
15 | CCCS(=O)(=O)NC[C@H]1C[C@@H]2CCN1C[C@@H]2c1cc(-c2ccccc2)nc(C)n1 | 3.11% [at 86.2 µM] | 
16 | Cc1ccc(NC(=O)N(Cc2ccc3c(c2)OCO3)C2CCN(Cc3ccccc3)CC2)cc1F | -10.8% | 
17 | Cc1ccccc1-c1ccc2n(c1=O)C[C@H]1C[C@@H]2CN(C(=O)CSCC(=O)O)C1 |  | 39.8 µM (active)
18 | COC1CN(c2ccc(C)cc2)C12CCNCC2 (stereo not given) | 135% | 

Row | Compound | activity change, negative = inhibition | Potency
19 | O=C(Nc1ccc2n(c1=O)C[C@H]1C[C@@H]2CN(C(=O)c2ccccn2)C1)c1ccc(F)cc1 | -9.18% [at 86.2 µM] | 
20 | COc1cc2c(cc1Oc1cccc(N(C)C)c1)NC(=O)C21CCN(Cc2ccccn2)CC1 | 2.87% | 
21 | O=C(c1ccncc1)N1C[C@@H]2C[C@H](C1)c1ccc(C3CCCCC3)c(=O)n1C2 | -13.2% [at 86.2 µM] | 
22 | Cc1ccc(CN2CCC3(CCNCC3)C2)c(O)c1 | -11.6% | 
23 | COc1ccc(/C=C\[N+](=O)[O-])c(OC)c1 | -8.21% | 
24 | Cn1nc(-c2cccs2)cc1[C@H]1CN2CC[C@H]1C[C@@H]2CNC(=O)Nc1ccccc1 | -16.6% [at 86.2 µM] | 
25 | Cc1nc(C)c(C(=O)N2[C@H]3CC[C@@H]2c2cnc(-c4ccccc4)nc2C3)s1 | -13.3% | 
26 | COc1ccc(C(=O)NC[C@H]2C[C@@H]3CCN2C[C@@H]3c2cc(-c3ccccc3)nn2C)cc1 | -13% [at 86.2 µM] | 
27 | COc1ccccc1-c1cc([C@H]2CN3CC[C@H]2C[C@@H]3CNC(=O)c2ccco2)n(C)n1 | -4.06% [at 86.2 µM] | 
28 | Cc1ccc(C(=O)N2[C@H]3CC[C@@H]2c2cnc(-c4ccccc4)nc2C3)c(C)c1 | 15.1% | 
29 | CCOC(=O)c1c(C)n(Cc2ccccc2Cl)c2ccc(O)cc12 | -12% | 
30 | O=C(Nc1ccc(Cl)cc1)N1C[C@@H]2C[C@H](C1)c1c(-c3ccccc3F)ccc(=O)n1C2 | -24.4% | 
31 | COc1ccccc1-c1cc([C@H]2CN3CC[C@H]2C[C@@H]3CNC(=O)c2ccco2)nc(C)n1 |  | 31.6 µM (active)
32 | Cc1ccc(C(=O)NC[C@H]2C[C@@H]3CCN2C[C@@H]3c2cc(-c3ccco3)nc(C)n2)cc1 |  | 39.8 µM (active)
33 | COc1ccc(-c2cc([C@H]3CN4CC[C@H]3C[C@@H]4CNC(=O)C3CC3)n(C)n2)cc1OC | -11.5% [at 86.2 µM] | 
34 | COc1ccc(-c2cc([C@H]3CN4CC[C@H]3C[C@@H]4CNC(=O)C3CCCCC3)n(C)n2)cc1 | -16.3% | 
35 | CCCS(=O)(=O)N1C[C@@H]2C[C@H](C1)c1ccc(-c3ccccc3C)c(=O)n1C2 |  | 39.8 µM (active)
